The results in this text go back to PubChem BioAssay (NCI).

The structures appear in SMILES notation. The panel holds about 83,000 compounds, 20% with a hit somewhere; the sample as a whole holds those more often.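 Step 1: grow cells in 96-well plates. Step 2: add test compound at a single concentration. Step 3: incubate 48 h. Step 4: record percent growth.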 Unmarked numbers belong to inactive results. Active and inactive are the calls of the source. Rule for the calls: active = growth percent below 10; inactive = the rest.

Test in all cases: NCI-60 one-dose screen, 48 h (100 = growth as untreated, 0 = no growth, -100 = all killed)
Settings in all cases: 10 µM unless noted

Test [1] relates to NCI-H23 lung.
Test [2] deals with NCI-H226 lung.
In test [3] the test system is NCI-H322M lung.
The test system of test [4] is HOP-62 NSCLC.
For test [5], the system named is NCI-H460 lung.
Test [6] concerns HOP-92 NSCLC.
In test [7] the test system is NCI-H522 lung.
Test [8] deals with A549/ATCC NSCLC.
Test [9] deals with COLO 205 colon.
In test [10] the test system is DU-145 prostate.
Test [11] deals with K-562 leukemia.
The subject of test [12] is MALME-3M melanoma.
The test system of test [13] is RXF 393 renal.
Test [14] concerns SF-268 CNS.
Test [15] relates to SF-295 CNS.
Test [16] has as its system SF-539 CNS.
Test [17] deals with UACC-257 melanoma.
Test [18] concerns M14 melanoma.
For test [19], the system named is 786-0 renal.
In test [20] the test system is MDA-MB-231 breast.

For `Cc1cc(N)ccc1N`, the growth in [1] was 105%; in test [2], 92%; in [3], 95%; in test [4], 93.9%; in [5], 106%; in [6], 95.1%. In addition, the growth is 106% in test [7]; 98.2% in test [8]; 120% in [9]; 115% in test [10]; 105% in test [11]; 105% in test [12]. The growth was 103% in [13]; 103% in [14]; 108% in test [15]; 95.8% in test [16]; 97.2% in test [17]; 104% in test [18].

With `CC1=CC(=Nc2ccc(N(CCCl)CCCl)cc2)C=C(C)C1=O`, the growth in [1] is 23%; in test [2] it was 44.5%; in [3], 79.2%; in test [4] it was 36.5%; in [5], 7.26% (active); in [6], -30.7% (active). Further, the growth in test [8] is 38.4%; in test [19], 21%; in test [9], 39.5%; in [10], -39.4% (active); in test [11], 17.4%; in [12], 8.43% (active). Also, the growth in test [20] is 40.8%; in test [13] it was -80.3% (active); in test [14], -9.09% (active); in test [15], 14.9%; in test [16], 4.45% (active); in [17] it was 19.3%. For the same compound, the growth in test [18] was 29.5%.

Turning to `C[C@]12CCc3sc(Nc4ccc(F)cc4F)nc3C1=CC[C@@H]1[C@@H]2CC[C@]2(C)C(=O)CC[C@@H]12`, the growth is 66.2% in [1]; 84.2% in [2]; 84.5% in [3]; 87.1% in test [4]; 60.9% in [5]; 77.1% in test [6]. Also, the growth is 61.7% in [8]; -27.7% (active) in test [19]; 54.3% in [9]; 24% in test [10]; 2.15% (active) in test [11]; 69.5% in [12]. The growth in test [20] is 76.1%; in test [13], 5.6% (active); in [14], 70.7%; in test [15] it was 51%; in [16], 49.6%; in [17] it was 71.9%. In addition, the growth in test [18] was 57.8%.

Take `O=C1CCCCC1CN1CCCCC1` (centres undefined): the growth is 99.6% in [1]; 104% in test [2]; 94.6% in [3]; 93% in test [4]; 101% in test [5]; 97.2% in test [6]. For the same compound, the growth in test [7] is 84.3%; in [8], 94.9%; in test [19], 106%; in test [10], 100%; in [11], 119%; in [12], 86.2%. Also, the growth in test [20] is 116%; in test [13] it was 121%; in test [14] it was 97.7%; in [15], 97.2%; in test [16], 97%; in test [17] it was 96.2%. In [18], the growth is 109%.

`CCCCOCCOP(=O)(OCCOCCCC)OCCOCCCC`: the growth was 101% in [1]; 90.6% in [2]; 120% in test [3]; 91.6% in test [4]; 99.3% in test [5]; 111% in test [6]. For the same compound, the growth in test [7] is 100%; in test [19], 110%; in test [9] it was 105%; in [10], 115%; in test [11] it was 88.3%; in test [12], 111%. For the same compound, the growth in test [20] is 99%; in [13], 100%; in [14], 98.5%; in [15] it was 103%; in [16] it was 99.6%.

As for `COc1cc(C2C3=C(CCCC3=O)N(CCO)c3cc4c(cc32)CCC4)cc(OC)c1OC` (centres undefined), the growth in [1] was 80.8%; in test [2], 103%; in test [3] it was 75.1%; in test [4], 92.6%; in test [5], 36.4%; in test [6], 76%. For the same compound, the growth in [8] was 58.9%; in [19], 84.6%; in [9] it was 74%; in test [10], 94.1%; in [11], 78.7%; in [12], 93.1%. Further, the growth in test [20] was 82.1%; in test [13], 100%; in test [14], 90.4%; in test [15], 99.9%; in test [16], 106%; in test [17], 67.2%.

As for `CC1=CC(=O)CCC12CCOC2=O` (centres undefined), the growth in [1] was 102%; in [2], 101%; in test [3] it was 96.4%; in test [4], 99.5%; in test [5], 102%; in test [6] it was 102%. In addition, the growth in test [7] is 96.1%; in test [8] it was 97.8%; in test [19], 93.9%; in test [9] it was 116%; in [10], 106%; in [11], 97.1%. Further, the growth in [12] is 89.9%; in test [13], 108%; in test [14], 103%; in test [15], 95.8%; in test [16], 92.9%; in [17] it was 97.9%. The growth in [18] was 102%.
